Columns and labels:
Type in all cases: functional
[1] = test system: Plasmodium falciparum; assay: GSK_TCMDC: Inhibition of Plasmodium falciparum 3D7 in whole red blood cells, using parasite LDH activity as an index of growth. Test compounds present at 2uM
[2] = test system: Plasmodium falciparum; assay: GSK_TCMDC: Inhibition of Plasmodium falciparum Dd2 in whole red blood cells, using parasite LDH activity as an index of growth. Test compounds present at 2uM
[3] = test system: HepG2; assay: GSK_TCMDC: Percent inhibition of human HepG2 cell line. Test compounds present at 10uM.

Row | Compound | Inhibition [1] [%] | Inhibition [2] [%] | Inhibition [3] [%]
1 | O=C(Nc1ccc(N2CCCCC2)c(Cl)c1)c1ccc(Br)o1 | 94 | 94 | 0
2 | CS(=O)(=O)N1CC2(CCN(CCC(NC(=O)Nc3ccccc3)c3ccc(Cl)c(Cl)c3)CC2)c2ccccc21 (configuration not stated) | 99 | 72 | 23
3 | O=C(O)C(F)(F)F.O=C(c1ccccc1)N(Cc1ccccc1-c1ccc(CNCCc2ccccc2)cc1)C1CCN(Cc2ccccc2)CC1 | 95 | 69 | 95
4 | Cc1cc(-c2ccc3c(c2)CCN(CCC2CCC(NC(=O)/C=C/c4cccc(F)c4)CC2)CC3)on1.Cl (configuration not stated) | 95 | 19 | 23
5 | COC(=O)c1ccc2nc(-c3ccc(/C=C/C(=O)NC4CCN(Cc5ccccc5)CC4)cc3)[nH]c2c1 | 100 | 88 | 12
6 | NC(=O)c1ccc(-n2cnc3cc(F)ccc32)cc1OCc1ccccc1C(F)(F)F.NC(=O)c1ccc(-n2cnc3ccc(F)cc32)cc1OCc1ccccc1C(F)(F)F | 97 | 93 | 55
7 | COc1cc(OC)c(OC)cc1CN1CCC2(CC1)CN(Cc1ccc(Cl)c(Cl)c1)C(=O)O2 | 90 | 94 | 8
8 | COC(=O)c1cccc(CNCc2cccc(-c3cccc(-c4nc5cc(C(F)(F)F)ccc5[nH]4)c3)c2)c1.O=C(O)C(F)(F)F | 100 | 69 | 7
9 | CCOC(=O)c1ccc(NC(=O)N[C@H]2CCN(CCCCCNC(=O)/C=C/c3ccc(Cl)c(Cl)c3)C2)cc1 | 98 | 1 | 21

Source: ChEMBL document CHEMBL1157539, “Thousands of chemical starting points for antimalarial lead identification” (Nature, 2010)
